Our source for the Percent Effect values is ChEMBL document CHEMBL3988442, “University of Dundee, Small-Polar-MMV Screening Library” (2021).

For some assays here: Measured potencies and affinities stand elsewhere.

Holding throughout (parameters): scale not given: direction of the effect not stated beside the values
Test [1] has as its target Protein translocase subunit SecA (Escherichia coli (strain K12)) (UniProt P10408). In words: Assay to Identify E. coli SecA ATPase Inhibitors. The class given is functional. The note with it: 30 µM.
The target in test [2] is T1, Ubiquitin-activating enzyme e1, putative (Leishmania donovani (strain BPK282A1)) (UniProt E9BSI1).
T1 sequence (whole entry): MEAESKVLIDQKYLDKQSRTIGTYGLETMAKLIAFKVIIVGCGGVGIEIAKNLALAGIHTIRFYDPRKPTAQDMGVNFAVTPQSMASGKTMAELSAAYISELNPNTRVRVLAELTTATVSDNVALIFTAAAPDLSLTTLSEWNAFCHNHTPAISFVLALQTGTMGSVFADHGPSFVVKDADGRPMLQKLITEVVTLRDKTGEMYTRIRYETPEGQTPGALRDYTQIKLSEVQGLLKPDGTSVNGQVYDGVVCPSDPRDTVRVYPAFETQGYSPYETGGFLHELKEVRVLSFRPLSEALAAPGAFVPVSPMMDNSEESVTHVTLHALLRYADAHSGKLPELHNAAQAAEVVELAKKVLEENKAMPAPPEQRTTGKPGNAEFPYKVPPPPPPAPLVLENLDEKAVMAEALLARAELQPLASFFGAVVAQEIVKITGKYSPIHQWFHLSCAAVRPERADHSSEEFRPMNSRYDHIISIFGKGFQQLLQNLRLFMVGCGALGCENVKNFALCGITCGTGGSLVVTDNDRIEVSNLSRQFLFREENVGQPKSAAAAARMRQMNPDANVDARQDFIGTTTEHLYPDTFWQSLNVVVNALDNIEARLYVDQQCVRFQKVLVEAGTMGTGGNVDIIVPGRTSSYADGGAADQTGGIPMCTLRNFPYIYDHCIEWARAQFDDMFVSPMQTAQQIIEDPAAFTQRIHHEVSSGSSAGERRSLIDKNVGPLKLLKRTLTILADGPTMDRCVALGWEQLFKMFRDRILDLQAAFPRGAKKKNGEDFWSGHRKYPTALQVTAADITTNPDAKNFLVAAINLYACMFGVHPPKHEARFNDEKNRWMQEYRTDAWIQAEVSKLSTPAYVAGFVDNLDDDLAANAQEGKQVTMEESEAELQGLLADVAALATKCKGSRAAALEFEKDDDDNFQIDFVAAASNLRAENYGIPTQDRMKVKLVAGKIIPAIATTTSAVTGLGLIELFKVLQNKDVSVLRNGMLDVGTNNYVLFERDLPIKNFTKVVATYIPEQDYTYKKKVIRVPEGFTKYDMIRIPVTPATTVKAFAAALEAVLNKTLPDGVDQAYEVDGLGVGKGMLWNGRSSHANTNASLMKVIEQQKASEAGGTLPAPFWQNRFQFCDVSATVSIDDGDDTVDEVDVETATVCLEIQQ
In words: Leishmania donovani Ubiquitin Activating Enzyme (LdE1). The class given is functional. The note with it: 30 µM.

The target of test [3] is Sialic acid-binding Ig-like lectin 9 (Homo sapiens) (UniProt Q9Y336). In words: Hs-Siglec9 ALPHAscreen SOP 20170721. The note with it: 10 µM.
Test [4] has as its system Trypanosoma cruzi. In words: Trypanosoma cruzi phosphomannomutase and mannose-1-phosphate guanylyltransferase assay. The class given is functional. The note with it: 10 µM.
The target of test [5] is T2, Arginase-2, mitochondrial (Homo sapiens) (UniProt P78540).
T2 sequence (whole entry): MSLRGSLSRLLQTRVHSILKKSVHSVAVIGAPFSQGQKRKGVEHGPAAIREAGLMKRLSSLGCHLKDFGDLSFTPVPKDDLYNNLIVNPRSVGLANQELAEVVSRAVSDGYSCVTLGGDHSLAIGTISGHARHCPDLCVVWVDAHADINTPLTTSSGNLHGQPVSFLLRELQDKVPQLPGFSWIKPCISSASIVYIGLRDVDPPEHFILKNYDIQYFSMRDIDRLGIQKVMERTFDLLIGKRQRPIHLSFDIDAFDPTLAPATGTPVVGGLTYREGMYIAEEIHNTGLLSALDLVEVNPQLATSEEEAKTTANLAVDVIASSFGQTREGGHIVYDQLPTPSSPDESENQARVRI
In words: in vitro enzyme assay to detect the production of urea directly proportional to the activity of Arginase II. Further: in the data most compounds retested in dose-response had high values. To be noted: 33.3 µM. The class given is functional.

The target of test [6] is T3, Proteasome subunit beta (Trypanosoma cruzi) (UniProt O96673).
T3 sequence (whole entry): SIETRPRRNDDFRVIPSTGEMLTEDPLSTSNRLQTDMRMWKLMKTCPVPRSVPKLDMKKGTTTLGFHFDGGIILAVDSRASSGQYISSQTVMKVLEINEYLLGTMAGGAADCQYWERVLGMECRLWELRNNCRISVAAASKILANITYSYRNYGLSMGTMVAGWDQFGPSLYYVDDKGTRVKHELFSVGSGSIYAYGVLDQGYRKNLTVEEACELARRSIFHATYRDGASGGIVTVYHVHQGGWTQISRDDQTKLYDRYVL
In words: Trypanosoma cruzi proteasome chymotrypsin-like activity (TcProtChymo) assay. Further: in the data most compounds retested in dose-response had high values. The class given is functional. To be noted: 9.37 µM.

For test [7], the species on record is Homo sapiens. In words: To identify inhibition of the IFN signalling (Jak-Stat) pathway via expression of an eGFP reporter gene under the control of an IFN-stimulated response element (ISRE) containing MxA promoter. The class given is functional. The note with it: 30 µM. For orientation: Reporter assays use an easily measured gene product as a stand-in for the process of interest.

Test [8] deals with T4, Tyrosyl-tRNA synthetase, putative (Trypanosoma cruzi (strain CL Brener)) (UniProt Q4DSP6).
T4 sequence (whole entry): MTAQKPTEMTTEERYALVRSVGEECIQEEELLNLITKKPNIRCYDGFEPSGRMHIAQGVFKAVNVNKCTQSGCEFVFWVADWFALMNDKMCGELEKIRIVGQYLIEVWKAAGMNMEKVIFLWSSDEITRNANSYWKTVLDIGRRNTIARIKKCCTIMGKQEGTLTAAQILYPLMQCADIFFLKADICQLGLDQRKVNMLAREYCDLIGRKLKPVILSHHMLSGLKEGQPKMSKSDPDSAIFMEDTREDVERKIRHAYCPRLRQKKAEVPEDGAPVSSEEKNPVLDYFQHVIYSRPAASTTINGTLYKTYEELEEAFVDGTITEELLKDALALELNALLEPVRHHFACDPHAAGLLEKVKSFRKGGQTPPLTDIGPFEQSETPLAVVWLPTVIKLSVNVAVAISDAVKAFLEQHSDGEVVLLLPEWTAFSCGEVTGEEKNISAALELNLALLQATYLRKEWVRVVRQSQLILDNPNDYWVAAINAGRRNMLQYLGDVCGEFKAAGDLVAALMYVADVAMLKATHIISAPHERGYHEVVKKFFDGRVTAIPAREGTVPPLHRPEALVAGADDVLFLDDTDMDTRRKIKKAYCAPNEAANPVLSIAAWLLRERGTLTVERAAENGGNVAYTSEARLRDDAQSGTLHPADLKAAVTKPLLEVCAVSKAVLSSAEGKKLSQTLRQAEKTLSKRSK
In words: Trypanosoma cruzi tyrosyl tRNA synthetase (TcYRS) _High Tyrosine SOP. Further: in the data most compounds retested in dose-response had high values. The class given is functional. To be noted: 30 µM.

Test [9] concerns the target T4, Tyrosyl-tRNA synthetase, putative (Trypanosoma cruzi (strain CL Brener)). In words: Trypanosoma cruzi tyrosyl tRNA synthetase (TcYRS) SOP. The class given is functional. The note with it: 30 µM.
Test [10] addresses Chromo domain-containing protein 1 (Saccharomyces cerevisiae (strain ATCC 204508 / S288c) (Baker's yeast)) (UniProt P32657). In words: ScCHD-1 Enzyme Inhibition Assay. Further: in the data most compounds retested in dose-response had high values. The class given is functional. The note with it: 30 µM.

Sequence of Chromo domain-containing protein 1 (Saccharomyces cerevisiae (strain ATCC 204508 / S288c) (Baker's yeast)) (P32657 whole entry, the tested form may be a part): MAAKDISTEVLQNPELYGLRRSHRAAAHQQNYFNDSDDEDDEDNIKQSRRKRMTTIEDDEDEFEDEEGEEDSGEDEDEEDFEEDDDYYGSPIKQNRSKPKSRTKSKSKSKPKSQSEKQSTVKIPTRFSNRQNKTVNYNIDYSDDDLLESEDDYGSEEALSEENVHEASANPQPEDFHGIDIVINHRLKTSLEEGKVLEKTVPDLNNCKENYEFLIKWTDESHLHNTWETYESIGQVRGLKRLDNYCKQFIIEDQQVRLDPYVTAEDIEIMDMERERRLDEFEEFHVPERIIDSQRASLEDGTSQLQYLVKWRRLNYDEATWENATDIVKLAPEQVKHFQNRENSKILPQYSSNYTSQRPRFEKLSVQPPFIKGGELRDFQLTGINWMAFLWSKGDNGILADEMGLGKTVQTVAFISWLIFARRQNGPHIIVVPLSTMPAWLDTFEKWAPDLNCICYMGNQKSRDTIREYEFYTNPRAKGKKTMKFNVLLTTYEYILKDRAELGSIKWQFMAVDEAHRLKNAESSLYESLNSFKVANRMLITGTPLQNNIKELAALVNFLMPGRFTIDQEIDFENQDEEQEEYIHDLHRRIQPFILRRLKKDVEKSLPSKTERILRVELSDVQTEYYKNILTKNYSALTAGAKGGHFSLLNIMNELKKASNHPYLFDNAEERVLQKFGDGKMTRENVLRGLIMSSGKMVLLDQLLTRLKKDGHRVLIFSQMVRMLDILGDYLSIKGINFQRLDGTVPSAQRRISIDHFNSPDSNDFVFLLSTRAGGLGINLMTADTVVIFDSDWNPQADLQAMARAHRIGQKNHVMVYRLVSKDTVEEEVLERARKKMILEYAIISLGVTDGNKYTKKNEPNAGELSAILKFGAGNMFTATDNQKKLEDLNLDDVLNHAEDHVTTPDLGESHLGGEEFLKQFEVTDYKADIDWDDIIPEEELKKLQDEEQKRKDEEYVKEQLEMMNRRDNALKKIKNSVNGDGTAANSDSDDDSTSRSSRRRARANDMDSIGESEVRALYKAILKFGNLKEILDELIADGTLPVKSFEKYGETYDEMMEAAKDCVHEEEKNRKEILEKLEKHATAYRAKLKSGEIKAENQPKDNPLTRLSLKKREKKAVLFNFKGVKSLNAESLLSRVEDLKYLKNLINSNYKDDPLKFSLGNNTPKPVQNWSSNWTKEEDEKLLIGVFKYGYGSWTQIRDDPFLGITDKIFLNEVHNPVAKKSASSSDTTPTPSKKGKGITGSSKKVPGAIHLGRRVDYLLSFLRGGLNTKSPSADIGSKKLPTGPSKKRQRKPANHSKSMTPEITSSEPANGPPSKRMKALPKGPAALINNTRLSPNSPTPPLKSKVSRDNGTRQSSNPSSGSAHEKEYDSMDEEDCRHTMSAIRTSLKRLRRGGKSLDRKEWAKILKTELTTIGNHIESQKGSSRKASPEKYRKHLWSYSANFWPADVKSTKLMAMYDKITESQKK
Sequence of Protein translocase subunit SecA (Escherichia coli (strain K12)) (P10408 whole entry): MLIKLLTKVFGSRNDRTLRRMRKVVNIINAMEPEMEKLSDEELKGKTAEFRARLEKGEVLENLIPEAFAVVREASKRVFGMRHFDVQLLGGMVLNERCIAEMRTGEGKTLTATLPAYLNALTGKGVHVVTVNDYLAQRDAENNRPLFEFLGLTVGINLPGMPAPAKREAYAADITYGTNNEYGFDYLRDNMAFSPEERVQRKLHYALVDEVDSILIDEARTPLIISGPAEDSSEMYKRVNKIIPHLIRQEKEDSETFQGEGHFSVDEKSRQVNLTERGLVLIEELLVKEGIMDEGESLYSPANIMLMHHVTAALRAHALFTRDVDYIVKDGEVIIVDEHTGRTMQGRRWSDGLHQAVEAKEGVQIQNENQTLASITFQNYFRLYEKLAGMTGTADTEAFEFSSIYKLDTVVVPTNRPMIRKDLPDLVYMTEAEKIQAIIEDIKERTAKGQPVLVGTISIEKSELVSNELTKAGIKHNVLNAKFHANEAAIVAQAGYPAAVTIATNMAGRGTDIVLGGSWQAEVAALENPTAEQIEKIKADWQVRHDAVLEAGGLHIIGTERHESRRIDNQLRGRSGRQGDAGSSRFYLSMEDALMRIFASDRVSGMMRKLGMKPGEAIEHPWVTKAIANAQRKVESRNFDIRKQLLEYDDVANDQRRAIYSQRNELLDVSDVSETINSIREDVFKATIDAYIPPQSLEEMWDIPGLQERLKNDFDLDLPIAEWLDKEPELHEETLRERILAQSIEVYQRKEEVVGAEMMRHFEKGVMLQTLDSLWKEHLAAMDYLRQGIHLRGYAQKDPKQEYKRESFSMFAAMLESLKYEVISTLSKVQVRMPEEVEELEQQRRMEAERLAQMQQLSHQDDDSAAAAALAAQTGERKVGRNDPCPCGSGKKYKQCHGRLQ
Sequence of Sialic acid-binding Ig-like lectin 9 (Homo sapiens) (Q9Y336 whole entry): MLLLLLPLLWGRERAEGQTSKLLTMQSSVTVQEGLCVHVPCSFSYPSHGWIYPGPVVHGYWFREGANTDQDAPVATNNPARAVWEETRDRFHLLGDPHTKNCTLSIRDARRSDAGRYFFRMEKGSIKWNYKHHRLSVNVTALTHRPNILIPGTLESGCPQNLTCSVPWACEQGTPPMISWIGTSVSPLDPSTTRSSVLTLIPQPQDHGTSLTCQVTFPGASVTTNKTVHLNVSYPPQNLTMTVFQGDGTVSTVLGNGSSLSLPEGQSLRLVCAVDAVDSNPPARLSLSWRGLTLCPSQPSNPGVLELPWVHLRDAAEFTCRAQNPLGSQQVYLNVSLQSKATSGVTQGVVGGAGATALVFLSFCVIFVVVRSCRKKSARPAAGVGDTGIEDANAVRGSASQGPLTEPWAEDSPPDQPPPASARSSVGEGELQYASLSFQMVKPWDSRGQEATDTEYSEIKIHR

Turning to `CC(O)CN1CCC(CNCc2ccccc2OC(F)(F)F)CC1` (stereo not given), the Percent Effect is -4.07% in test [1]; 10.3% in [2]; -7.91% in [3]; 7.98% in [4]; -1.64% in test [5]; 9.81% in [6]. Besides, the Percent Effect in [7] was 2.5%; in [8], 0.478%; in test [9] it was 10.8%; in test [10] it was -0.0569%.

Consider `CN1[C@H](CN2CCCC2)C[C@@H]2CN(C(=O)c3cccn3C)CC[C@@H]21`, for which the Percent Effect in [1] was -1.76%; in [2] it was -1.3%; in [3] it was 1.42%; in test [4], 0.563%; in test [5] it was -0.457%; in test [6] it was 0.944%. The Percent Effect is -0.498% in test [7], 10.6% in test [8], 12.5% in test [9] and -6.06% in test [10].

As for `CC(C)(C)c1n[nH]c(C2CN(C(=O)CCc3cscn3)CCO2)n1` (stereo not given), the Percent Effect was -2.17% in test [1]; 7.69% in test [2]; 15.8% in test [3]; 4.41% in [4]; 5.33% in [5]; 0.597% in test [6]. For the same molecule, the Percent Effect in [7] is 6.37%; in test [8] it was 3.35%; in test [9], 13.2%; in test [10], -1.16%.

As for `O=C(NCc1ccccc1-n1cccn1)N1CCN2CCCCC2C1` (stereo not given), the Percent Effect is -4.48% in [1]; 0% in [2]; 9.91% in test [3]; 0.803% in [4]; 2.22% in test [5]; 1.78% in [6]. Moreover, the Percent Effect in test [7] was -2.71%; in [8] it was 2.63%; in test [9], 10.3%; in test [10], -8%.

For the molecule `O=C(NCCCn1ccnc1)N1CCN(c2cccs2)CC1`, the Percent Effect in [1] was -5.79%; in test [2], -10.4%; in test [3], 7.23%; in test [4] it was 2.42%; in test [5], -9.22%; in test [6], 12.8%. Also, the Percent Effect in test [7] was -11.9%; in test [8], 28.4%; in [9], 11.8%; in test [10] it was 0.725%.

For the molecule `Cn1cccc1-c1cc(C(=O)N2CC(c3cccnc3)C2)[nH]n1`, the Percent Effect in [1] was -12.9%; in [2], 2.7%; in test [3] it was 4.47%; in test [4] it was -2.81%; in test [5], 1.05%; in test [6] it was 5.65%. The Percent Effect was 32.9% in test [7], -1.6% in test [8], 0% in [9] and 0.144% in test [10].

Regarding `Cn1cc(NC(=O)N2CCC(NS(C)(=O)=O)CC2)ccc1=O`, the Percent Effect in test [1] was 1.1%; in [2], 48.7%; in test [3], 0.0157%; in [4], -2.54%; in test [5], 13.9%; in test [6], 1.11%. Moreover, the Percent Effect in test [7] is 18.1%; in test [8] it was -9.09%; in [9], -13.2%; in [10], -0.842%.

`C[C@@H]1C(=O)NC[C@H]2CN(CCc3ccccc3)C[C@H]21`: the Percent Effect in test [1] was -0.103%; in [2], 16.9%; in test [3], 0.474%; in test [4] it was 1.5%; in test [5] it was 2.74%; in test [6] it was 11.4%. Also, the Percent Effect is 2.51% in [7], 11.6% in test [8], 20% in [9] and -8.42% in test [10].

As to `Cc1nn2cccnc2c1C(=O)N1CCCC(n2ccnc2)C1` (stereo not given), the Percent Effect is 0.231% in test [1]; 13.3% in test [2]; -7.92% in [3]; -2.21% in test [4]; 0% in test [5]; 8.23% in [6]. In addition, the Percent Effect in [7] was 2.09%; in test [8], 3.68%; in test [9], 12.8%; in [10], -11.1%.

Turning to `CC(C)NC(=O)Nc1ccc(CNCc2cccc(OC(F)F)c2)cc1`, the Percent Effect in test [1] was -3.77%; in test [2], 10.4%; in test [3], -3.29%; in test [4] it was -2.98%; in test [5] it was -10%; in test [6], 24%. Besides, the Percent Effect was 25.1% in [7], 4.9% in test [8], 7.06% in test [9] and -10.9% in [10].

Turning to `O=C(Nc1ccccc1)C1=CC2(CCNCC2)c2ccccc21`, the Percent Effect in test [1] was -2.8%; in test [2], 9.09%; in test [3], 1.86%; in test [4], -0.938%; in [5] it was 3.2%; in test [6] it was 13.5%. Further, the Percent Effect in [7] is -1.59%; in test [8] it was -2.9%; in [9], -2.5%; in [10], -4.38%.
